Compounds with a hit are over-represented: about 0.48% of the library has one in this group of screens.
SRC3 inh = inhibits human SRC3 coactivator; HEK293 GAL4-SRC3 luciferase reporter, luminescence; inhibition, % at 3.6 µM; actives 0.17% (n = 360,000); AID 588352;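 active = inhibition above a per-campaign cutoff, the mean of all compounds plus 3 SD, cut at about 60% in these data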;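 also: 0% = DMSO-treated cells and 100% = gossypol-treated cells at 36 µM; higher means less SRC3-driven luciferase light from the GAL4 reporter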
NCOA2 inhibitor = inhibits human steroid receptor coactivator 2; AID 651957; actives 0.17% (n = 370,000); inhibition, % at 9 µM; Q15596; HEK293 GAL4-SRC2 luciferase reporter, luminescence;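 active = inhibition above the mean inhibition of all tested compounds plus 3 SD, set per campaign, cut at about 52% in these data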;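 also: 0% = DMSO treated cells and 100% = cells given Gossypol at 36 µM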
LGR2 inh = blocks bursicon-induced cAMP signaling via Drosophila LGR2. inhibition, % at 9.99 µM. actives 0.35% (n = 380,000). HEK293 LGR2, CRE-luciferase, bursicon-stimulated, 4 h;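 active = drop in luminescence signal, shown as inhibition above about 50% in the replicate tests, limit read from the data, passing the limit was not always enough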;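 also: agonist challenge used bursicon conditioned medium at about half maximal strength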
NR5A2 inv ag = NR5A2 inverse agonism in reporter assay. HEK293T StAR-luciferase reporter, LRH-1 transfected, 24 h. AID 602396. inhibition, % at 3.6 µM. O00482. actives 0.13% (n = 360,000);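 active = inhibition above the mean inhibition of all tested compounds plus 3 SD, cut at about 73% in these data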;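 also: 0% = DMSO wells and 100% = reporter-only cells lacking LRH-1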
Target sequence (O00482 whole entry, looked up): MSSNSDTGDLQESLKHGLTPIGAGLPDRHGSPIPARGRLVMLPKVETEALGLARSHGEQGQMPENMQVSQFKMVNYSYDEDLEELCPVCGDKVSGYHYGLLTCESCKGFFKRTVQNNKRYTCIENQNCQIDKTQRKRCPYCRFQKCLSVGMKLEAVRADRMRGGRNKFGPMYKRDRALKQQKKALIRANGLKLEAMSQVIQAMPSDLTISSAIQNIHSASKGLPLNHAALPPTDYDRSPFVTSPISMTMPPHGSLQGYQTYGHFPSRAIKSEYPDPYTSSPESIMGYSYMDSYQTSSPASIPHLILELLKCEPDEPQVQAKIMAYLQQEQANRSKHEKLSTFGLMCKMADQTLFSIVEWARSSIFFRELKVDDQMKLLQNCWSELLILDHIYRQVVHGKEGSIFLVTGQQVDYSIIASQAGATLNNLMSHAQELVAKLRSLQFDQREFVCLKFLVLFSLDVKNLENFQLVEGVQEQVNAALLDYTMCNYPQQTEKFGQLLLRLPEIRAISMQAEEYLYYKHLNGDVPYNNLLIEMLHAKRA
SRC1 inh = inhibits human SRC1 coactivator | HEK293 GAL4-SRC1 luciferase reporter, luminescence | inhibition, % at 3.6 µM | Q15788 | actives 0.12% (n = 360,000);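 active = inhibition above the campaign mean plus 3 SD, with each screening campaign given its own cutoff, cut at about 60% in these data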;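 also: 0% = DMSO treated cells and 100% = gossypol at 36 µM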
* hit, by the source's call; ? = inconclusive; / = not tested or not shown.

SMILES | SRC3 inh | NCOA2 inhibitor | LGR2 inh | NR5A2 inv ag | SRC1 inh
c1ccc(-c2cc(-c3ccccc3)on2)cc1 | -103 | -86 | -84 | -93 | -114
Brc1ccc2ncnc(NCc3ccccc3)c2c1 | 64* | 55* | / | 41 | 67*
CNC[C@@H](Cc1ccccc1)NC[C@@H](CC1CCCCC1)NCCCc1ccccc1 | -3 | -33 | 102* | -13 | 0
CCCC(=O)N1CCC2(CC1)CN(C(=O)COC)[C@@H](CO)c1c2c2ccc(OC)cc2n1C | / | / | -19 | / | /
CNC[C@@H](CC1CCCCC1)NC[C@H](CC(C)C)NCCc1cccc(C(F)(F)F)c1 | -5 | -5 | 103* | -12 | 3
C[C@H]1CN([C@@H](C)CO)C(=O)c2cc(/C=C/c3ccccc3)cnc2O[C@@H]1CN(C)Cc1ccccc1 | / | / | -9 | / | /
CSc1ccc(C2NN=C(c3ccccc3)S2)cc1 (centres undefined) | -75 | -47 | 84* | -85 | -141
CSc1nnc(NC(=O)c2nc(S(=O)(=O)Cc3cccc(C)c3)ncc2Cl)s1 | -17 | 56* | -8 | 14 | -43
Cc1ccc(C(=O)NC2CCCCCCC2)c(Cl)c1 | -54 | 6 | 80* | -102 | -58
CCOC(=O)c1c(CSC(=N)N)n(-c2ccccc2)c2cc(Br)c(OC(C)=O)cc12 | 22 | -7 | 63* | 22 | 18
Clc1ccccc1-c1nnc2sc(CCc3ccccc3)nn12 | 2 | 0 | -3 | 12 | 3
COc1cc(OC)cc(-c2cc3nc(C)c(CCC(=O)O)c(C)n3n2)c1 | 55 | 78* | 4 | 53 | 53
O=C(C1CC1)N1CC(=O)N2[C@@H](CO)[C@@H](c3ccc(C#Cc4cccc(F)c4)cc3)[C@@H]2C1 | / | / | -1 | / | /
C(=Cc1cccnc1)c1ccncc1 | 12 | 11 | 11 | 6 | 21
C[C@@H]1CCCCO[C@@H](CN(C)S(=O)(=O)c2cccs2)[C@@H](C)CN([C@@H](C)CO)C(=O)c2cc(NS(C)(=O)=O)ccc2O1 | / | / | 2 | / | /
O=C(Nc1ccccc1Oc1ccccc1)c1cc([N+](=O)[O-])ccc1Cl | 57 | 55* | 15 | 26 | 38
COc1ccc(CCNC(=O)c2ccc3c(c2)OCCO3)cc1 | -42 | -29 | / | -76 | -39
N#C/C(=C\c1ccc(OCc2ccc(C(=O)O)cc2)cc1)C(=O)N1CCOCC1 | -88 | -52 | 80* | -229 | -173
CCCCC(=O)NC(c1ccc(C(C)C)cc1)c1ccc2cccnc2c1O (centres undefined) | 68* | 25 | 27 | 7 | 42
C[C@@H]1CN([C@@H](C)CO)C(=O)c2cc(NS(=O)(=O)c3ccc(F)cc3)ccc2O[C@@H](C)CCCCO[C@H]1CN(C)C(=O)C1CCCCC1 | / | / | 14 | / | /
O=C(/C=C/c1ccccc1)CC(O)(c1ccccc1)C(F)(F)C(F)F (centres undefined) | 34 | 35 | ? | 23 | 14
c1ccc2c(c1)CCN(c1nc3cc4c(cc3s1)OCCO4)C2 | 32 | 58* | / | 37 | 44
COc1ccc(NC(=O)C2(C)Cc3c(-c4cccc(C(F)(F)F)c4)ccnc3O2)cn1 (centres undefined) | 5 | 71* | / | -4 | 10
CC1CCCN(c2ncnc3c2cnn3-c2ccc(Cl)cc2)C1 (centres undefined) | 88* | 83* | 97* | 92* | 87*
COc1ccc2c3c([nH]c2c1)[C@@H](CO)N(C(=O)c1cccc(F)c1)CC31CN(C(=O)c2cccc(F)c2)C1 | / | / | -33 | / | /
SMILES | SRC3 inh | NCOA2 inhibitor | LGR2 inh | NR5A2 inv ag | SRC1 inh
COc1ccccc1CNC(=O)C[C@@H]1C[C@@H]2c3cc(NC(=O)Nc4ccc(C(F)(F)F)cc4)ccc3O[C@@H]2[C@H](CO)O1 | / | / | 10 | / | /
COc1ccc(-n2nc(C#N)c(Cl)cc2=O)cc1 | -20 | -4 | 105* | -17 | -25
COCC#Cc1cnc2c(c1)C(=O)N([C@H](C)CO)C[C@H](C)[C@@H](CN(C)C(=O)c1ccc3c(c1)OCO3)O2 | / | / | -9 | / | /
Cn1nc(-c2ccccn2)nc2c(=O)n(C)c(=O)nc1-2 | 93* | 39 | 103* | 84* | 89*
C[C@H](CO)N1C[C@H](C)[C@H](CN(C)Cc2ccc(C(=O)Nc3ccccc3N)cc2)Oc2ccc(NC(=O)Cc3ccccc3)cc2CC1=O | / | / | -4 | / | /
CCCCCCCCCC[n+]1cccc2c3ccccc3ccc21 | 82* | 44 | 76* | 90* | 58
COc1ccc(NC(=O)Nc2ccc3c(c2)CC(=O)N([C@H](C)CO)C[C@@H](C)[C@@H](CN(C)C(=O)Nc2ccc(OC)cc2)O3)cc1 | / | / | -4 | / | /
COc1cccc2c1C(=O)C=C(C)C2=O | 9 | -9 | 20 | 21 | -1
COc1ccc2c(n1)Sc1nc3ccccc3nc1N2 | -96 | 65* | -89 | -147 | -105
N=c1c2c(-c3ccccc3)c(-c3ccccc3)n(Cc3ccccc3)c2ncn1CCCn1ccnc1 | 67* | -32 | / | 40 | 50
O=C(Nc1nc2cc3c(cc2s1)OCCO3)C1=COCCO1 | 65* | 68* | 100* | 44 | 54
COc1cc(/C=C(\C#N)C(=O)N2CCOCC2)ccc1OCc1ccccc1 | -19 | 11 | -33 | -4 | -28
Cn1c(N=Nc2ccccc2)nc2ccccc21 | -26 | 25 | / | -62 | -61
CN=c1scc(-c2ccccc2F)n1/N=C/c1ccc[nH]1 | 92* | 91* | 93* | 91* | 92*
C[C@@H]1CN([C@H](C)CO)C(=O)c2cc(NC(=O)CCCCCC(=O)Nc3ccccc3N)ccc2O[C@@H]1CN(C)C(=O)Nc1ccccc1 | / | / | 7 | / | /
Cc1c(CCC(=O)N2CCC(C(=O)O)(c3ccccc3)CC2)c(=O)oc2cc3oc4c(c3cc12)CCCC4 | -21 | 58* | / | 3 | 1
O=C(Nc1ccc(F)cc1)N1CCCCN2[C@H](C1)[C@H](c1ccc(C3=CCCCC3)cc1)[C@@H]2CO | / | / | 26 | / | /
CN(C)c1ccc(NC(=S)c2ccccn2)cc1 | 26 | 51 | 99* | -40 | -26
CCCCCCCC[n+]1cccc2c3ccccc3ccc21 | 81* | 15 | 35 | 88* | 38
CN(C)CCCNc1ccc(-c2cc(Nc3cccc(Cl)c3)ncn2)cn1 | -25 | -11 | -7 | -17 | -9
COc1ccc2c3c([nH]c2c1)[C@H](CO)N(C(=O)C1CC1)CC31CN(C(=O)c2ccncc2)C1 | / | / | -6 | / | /
C[C@@H]1CN([C@@H](C)CO)S(=O)(=O)c2ccc(-c3ccc(F)cc3)cc2O[C@@H]1CN(C)C(=O)Nc1ccc(F)cc1 | / | / | 27 | / | /
OC(c1cc(C(F)(F)F)nc2c(C(F)(F)F)cccc12)C1CCCCN1 (centres undefined) | 2 | -29 | 70* | 7 | 4
COc1ccc(C(=O)O/N=C(\N)c2ccccc2)cc1 | -98 | -12 | 79* | -109 | -102
CCC[C@@H](CNC)NC[C@H](Cc1ccccc1)NCCCCc1ccccc1 | 17 | -10 | 6 | -25 | 0
Cc1sc2ncnc(N/N=C/c3cccc(O)c3)c2c1C | -31 | -31 | -34 | -66 | -33
CO[C@@H]1CN(C)C(=O)c2ccc(NC(=O)c3ccccc3F)cc2OC[C@@H](C)NC[C@@H]1C | / | / | -6 | / | /
